Results from PubChem BioAssay AID2232 (The Scripps Research Institute Molecular Screening Center, 2010).
Hit rate of the full screen: of about 1,100 compounds, about 790 (72%) were called active. So high a share suggests a set chosen from earlier hits. Not all results are given here. Values without a mark were called inactive.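 The calls were made as follows: active = mean inhibition across replicates above the hit cutoff set in the primary screen (cut at about 26% in these data); inactive = the rest.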

The compounds below were run against Acyl-protein thioesterase 2 (Homo sapiens) (UniProt O95372) (assay: LYPLA2 inhibitors, retest, confirmation, counter-screen for PME1 inhibitor project, biochemical, fluorescence polarization, FP-Rh probe ABPP (AID 2232;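 also: blocked labeling of the enzyme by serine hydrolase FP-Rh probe lowers polarization; 0% = enzyme with DMSO and 100% = wells lacking LYPLA2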)). Details: recombinant LYPLA2, FP-Rh probe fluorescence polarization; at 5.9 µM; active compounds read high.
Chain of Acyl-protein thioesterase 2 (Homo sapiens) (O95372 whole entry, looked up): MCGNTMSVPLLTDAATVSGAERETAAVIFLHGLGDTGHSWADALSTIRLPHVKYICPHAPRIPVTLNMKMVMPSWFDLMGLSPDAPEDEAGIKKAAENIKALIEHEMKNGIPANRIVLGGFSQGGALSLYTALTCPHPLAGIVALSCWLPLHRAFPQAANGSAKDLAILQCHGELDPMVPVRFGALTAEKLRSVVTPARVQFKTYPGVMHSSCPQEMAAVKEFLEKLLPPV
In the case of `COc1ccccc1C(=O)NC(CCSC)C(=O)N1CCN(C/C=C/c2ccccc2)CC1` (stereo not drawn), the inhibition is reported as 31.7% (active). For `CCc1ccc(NC(=O)c2ccc(Cn3cc([N+](=O)[O-])cn3)cc2)cc1`, the inhibition was 19.7%. For `O=C(COc1ccc(NC(=O)c2ccccc2[N+](=O)[O-])cc1)c1ccc(F)cc1`, the inhibition was 34.8% (active). In the case of `CSc1cccc(NC(=O)CN2C(=O)COc3ccc(S(=O)(=O)N4CCOCC4)cc32)c1`, the inhibition is reported as 33.8% (active). In the case of `O=C(Nc1ccc(N2CCN(C(=O)c3ccccc3)CC2)c(Cl)c1)c1cccnc1`, the inhibition is reported as 27% (active). With `Cc1ccc(/C=N/NC(=O)C(NC(=O)c2ccccc2)c2n[nH]c(=O)c3ccccc23)cc1` (stereo not drawn) the inhibition was 56.2% (active). With `CCC(=O)c1ccc(OCC(O)CN2CCN(c3cccc(C(F)(F)F)c3)CC2)cc1` (stereo not drawn) the inhibition was 62.3% (active). Work on `O=C(c1cc(-c2ccc(Cl)cc2)on1)N1CCN(c2ccccc2)CC1` yielded an inhibition of 2.82%. In the case of `CCN(CC)c1ccc(C(=O)NNC(=O)CCc2nc3ccccc3c(=O)[nH]2)cc1`, the inhibition is reported as 1.17%. `COc1ccc(CCNc2nc(-c3cccc(NC(C)=O)c3)cs2)cc1OC` was tested, and the inhibition was 3.07%. With `COc1ccc(-c2nc(CS(=O)CC(=O)NCc3ccccn3)c(C)o2)cc1` (stereo not drawn) the inhibition was 9.85%. For `CCCCCC1CCC(c2nnc(SCC(C)=O)o2)CC1` (stereo not drawn), the inhibition was 37.8% (active). `CC(=O)N1c2ccc(S(=O)(=O)N3CCC(C(=O)N4CCN(c5ccccc5)CC4)CC3)cc2CC1C` (stereo not drawn) was tested, and the inhibition was 47.4% (active). `O=C(Nc1ccc(N2CCN(C(=O)c3cccs3)CC2)cc1)c1cccnc1Cl` was tested, and the inhibition was 37.2% (active). In the case of `O=C(CC1SC(N2CCCC2)=NC1=O)Nc1ccc(C(=O)NCCc2ccc(F)cc2)cc1` (stereo not drawn), the inhibition is reported as 43.7% (active). For `Cc1nc([N+](=O)[O-])cn1CC(=O)Nc1ccc2c(c1)OCO2`, the inhibition was 26.8% (active). Compound `Nc1[nH][nH]c(=O)c1N=Nc1ccc2c(c1)OCO2` has an inhibition of 1.18%. With `O=C(c1ccco1)N1CCN(C(=S)Nc2cc(F)cc(F)c2)CC1` the inhibition was 44.1% (active). `Cc1ccc(C(c2sc3nc(C)nn3c2O)N2CCN(c3ccc(F)cc3)CC2)cc1` (stereo not drawn) was tested, and the inhibition was 30% (active). In the case of `COCCOC(=O)c1sc(=S)n(CCOC)c1N`, the inhibition is reported as 21.3%. In the case of `CCC(CC)COC(=O)C1=C(C)NC(=O)NC1c1ccc([N+](=O)[O-])cc1` (stereo not drawn), the inhibition is reported as 48.5% (active). With `O=C(CCCN1C(=O)c2cccc3cccc(c23)C1=O)N1CCN(Cc2ccc3c(c2)OCO3)CC1` the inhibition was 55.4% (active). Work on `N#Cc1cc([N+](=O)[O-])ccc1Oc1cccc(/C=N/NC(=O)c2ccc(Cl)cc2)c1` yielded an inhibition of 15.7%. In the case of `CCOc1ccc(C(=O)NC(=S)Nc2ccc(N3CCOCC3)c(Cl)c2)cc1[N+](=O)[O-]`, the inhibition is reported as 21.8%. With `O=C(COc1ccc(Cl)cc1)N1CCN(c2cccc(C(F)(F)F)c2)CC1` the inhibition was 63.1% (active). `Cc1nn2c(=O)cc(COC(=O)c3ccc(NC(=O)C(C)(C)C)cc3)nc2s1` was tested, and the inhibition was 27.5% (active). Compound `CN(CCc1ccccn1)C(=O)c1ccc(OC2CCN(CCc3ccccc3)CC2)cc1` has an inhibition of 21.1%. With `COc1ccc(N2CCN(C(=O)c3ccc(N4CCCCS4(=O)=O)cc3)CC2)cc1` the inhibition was 56.2% (active). `O=C(Cc1ccc(-n2c(=O)[nH]c3ccccc3c2=O)cc1)N1CCN(c2cccc(Cl)c2)CC1` was tested, and the inhibition was 48.3% (active). `Cc1cc(C)c(C#N)c(SCc2[nH]nc3c2C(c2ccccc2)C(C#N)=C(N)O3)n1` (stereo not drawn) was tested, and the inhibition was 48.2% (active). For `N#Cc1ccc(C2=CC(=O)C[C@H](c3ccc(Cl)cc3)C2)cc1`, the inhibition was 42% (active). In the case of `O=C1C2CCCN2C(=O)N1CCCCN1CCN(c2cccc(C(F)(F)F)c2)CC1` (stereo not drawn), the inhibition is reported as 55.6% (active). With `Cc1cc(OCCCN2CCN(Cc3ccccc3)CC2)ccc1[N+](=O)[O-]` the inhibition was 40.4% (active). `COc1ccc(N2CC(C(=O)NCCN3C(=O)S/C(=C\c4cccnc4)C3=O)CC2=O)c(OC)c1` (stereo not drawn) was tested, and the inhibition was 6.43%. `O=[N+]([O-])c1ccc(N2CCN(CC(O)COc3ccccc3)CC2)cc1` (stereo not drawn) was tested, and the inhibition was 29.1% (active). With `CC(=O)c1ccc(N2CCN(C(=O)C3CCN(S(=O)(=O)c4ccc5c(c4)CC(C)N5C(=O)C4CC4)CC3)CC2)cc1` (stereo not drawn) the inhibition was 72% (active). For `CCOC(=O)c1cc2cc(-c3c(C(=O)OCC)oc4cc(O)cc(O)c4c3=O)ccc2o1`, the inhibition was 36.7% (active). In the case of `Cc1ccc(N2CCN(C3=NC(=O)/C(=C\c4cccs4)S3)CC2)cc1`, the inhibition is reported as 56.2% (active). In the case of `Cc1nc([N+](=O)[O-])cn1CC(=O)Nc1ccc(Cl)cc1`, the inhibition is reported as 34.4% (active). For `COc1ccc(C(C#N)Nc2ccc(C)cc2)cc1` (stereo not drawn), the inhibition was 3.09%. Work on `Cc1nn(Cc2ccccc2)c(C)c1CNC(=O)c1ccc(F)c(S(=O)(=O)N2CCOCC2)c1` yielded an inhibition of -0.54%. With `CCN(CC)C(=O)CC1(c2ccccc2OC)CCOC(C(C)C)C1` (stereo not drawn) the inhibition was 4.28%. In the case of `CCCCCCOc1ccc(OC(=O)c2cccnc2)cc1`, the inhibition is reported as 59.1% (active). For `Cc1cccc(OCC(O)CN2CCN(CCN3C(=O)c4cccc5cccc(c45)C3=O)CC2)c1C` (stereo not drawn), the inhibition was 42.9% (active). Work on `CCC(=C/c1sc2ccc3ccccc3c2[n+]1C)/C=C1\Sc2ccc3ccccc3c2N1C` yielded an inhibition of 0.49%. For `O=[N+]([O-])c1ccc(Oc2ccc(F)cc2Br)c2ccncc12`, the inhibition was 33.5% (active). With `O=C(CCCN1C(=O)CSc2ncccc21)N1CCN(c2cccc(C(F)(F)F)c2)CC1` the inhibition was 60.9% (active). In the case of `Cc1c(C)c2ccc(OCC(=O)N3CCN(c4cccc(Cl)c4)CC3)cc2oc1=O`, the inhibition is reported as 45.7% (active).
